A selection: hits, their analogues and other compounds. The true share with any hit is near 4.7%.
D1 antag: antagonists of human D1 dopamine receptor; P21728; HEK293 TREx D1 cells, calcium flux, dopamine EC80; active compounds read low; activity change, negative = inhibition, % at 10 µM; 360,000 compounds, 3.2% hits; AID 504652; in the data active = activity change below about -30%; also: % is scaled to controls: 0 for no effect and ±100 for the full control effect
Target sequence (P21728 whole entry, looked up): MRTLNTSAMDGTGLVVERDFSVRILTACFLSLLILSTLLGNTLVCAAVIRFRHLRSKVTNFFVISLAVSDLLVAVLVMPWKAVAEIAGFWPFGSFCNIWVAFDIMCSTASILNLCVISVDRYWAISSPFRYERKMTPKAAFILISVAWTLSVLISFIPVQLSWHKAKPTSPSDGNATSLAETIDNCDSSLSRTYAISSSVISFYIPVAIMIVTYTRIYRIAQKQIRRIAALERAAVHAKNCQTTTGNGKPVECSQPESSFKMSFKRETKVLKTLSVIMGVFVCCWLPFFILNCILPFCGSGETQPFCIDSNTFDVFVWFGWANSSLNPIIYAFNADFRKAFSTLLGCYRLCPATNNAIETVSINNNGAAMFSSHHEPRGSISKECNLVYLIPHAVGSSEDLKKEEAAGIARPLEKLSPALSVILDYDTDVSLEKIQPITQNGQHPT
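Tetracycline-induced HEK293 Trex D1 cells, force-coupled to calcium, dye-loaded; compounds added and read 180 s, then EC80 dopamine added and calcium flux tracked kinetically another 180 s.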
TRHR enhancer: allosteric enhancers of human TRH receptor; P34981; TRHR cells, fluo-8 calcium fluorescence, EC20 TRH enhancement; enhancement, % at 2 µM; 360,000 compounds, 0.66% hits; in the data active = enhancement above about 30%; also: 0% is about no effect
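TRHR-expressing cells loaded with fluo-8 calcium dye were read kinetically (ex 480/em 530) during compound addition, then stimulated with an EC20 of TRH (10 nM final). Enhancement of the Gq-mediated intracellular calcium response was scored.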
TRHR agonist: activates the human TRH receptor; P34981; TRHR cells, calcium flux fluo-8, FDSS agonist mode; activation, % at 2 µM; 360,000 compounds, 0.18% hits; AID 493084; also: 0% is about no effect
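TRHR-expressing cells loaded with fluo-8 calcium dye; 23 nL library compound pin-transferred, kinetic FDSS fluorescence (Ex 480/Em 530) recorded about 180 s for agonist-induced calcium release, before a 10 nM TRH EC20 addition for potentiator mode.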
D1 ag: agonists of human D1 dopamine receptor. P21728. HEK293 T-REx D1 cells, calcium flux, agonist mode. activation, % at 2 µM. 360,000 compounds, 1% hits. AID 504660; also: 0% is about no effect
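Agonism was scored from calcium flux recorded over 180 s (1 read/s) after pintool compound addition, following a 10-cycle baseline. Cells were inducible force-coupled HEK293 TREx D1, plated overnight at 30 C and loaded with no-wash calcium dye.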
D1 PAM: potentiators of human D1 dopamine receptor; HEK293 TREx D1 cells, calcium flux, dopamine EC20 potentiation; potentiation, % at 10 µM; 360,000 compounds, 0.036% hits; in the data active = potentiation above about 30%; also: 0% is about no effect
* marks the source's active call; other numbers are inactive results; . = not tested or not shown; ! = a repeat was not active. Rule as the data show it, unless noted: active = activation above about 30%; inactive = the rest.

SMILES	D1 antag	TRHR enhancer	TRHR agonist	D1 ag	D1 PAM
CC(NCc1ccc(Cl)c(Cl)c1)C(O)c1ccccc1 (configuration not stated)	-1	0	0	11	-8
O=C(Cc1ccc([N+](=O)[O-])cc1)N1CCN(Cc2ccc3c(c2)OCO3)CC1	-36*	2	0	3	1
Cc1cccc(-n2c(/C=C/c3c[nH]c4ccccc34)nc3ccccc3c2=O)c1	-6	-9	2	8	3
COC(=O)C1=C(c2cccc(C#N)c2)C[C@@H]2CC[C@H]1N2C(=O)NC1CC1	.	-1	0	1	0
Cc1cccc(N2CCN(CCc3ccccc3)CC2)c1C	-51*	2	-2	39*	-11
Cc1ccc(Cn2cccc(C(=O)Nc3ccc(C)c(Cl)c3)c2=O)cc1	.	-4	0	8	3
COc1ccc(OCC(=O)N2CCN(Cc3ccc(SC)cc3)CC2)cc1	-38*!	8	0	2	24
NCCc1c[nH]c2ccccc12	3	1	0	-1	0
CCOC(=O)c1ccc(NC(=O)c2cccn(Cc3ccc(C)cc3)c2=O)cc1	.	-8	0	10	-2
CC1CC(C)CN(CC(=O)c2ccc(OC(F)F)cc2)C1 (configuration not stated)	-3	-2	0	1	-2
Cc1c(Cl)cccc1NC(=O)CN1C(=O)C(C)N=C(c2ccccc2)c2ccccc21 (configuration not stated)	-7	2	1	6	7
COc1ccc(C)cc1NC(=O)c1cccn(Cc2cccc([N+](=O)[O-])c2)c1=O	.	4	1	0	5
Oc1ccc(C[C@H]2NCCc3cc(O)c(O)cc32)cc1O	-90*	5	0	2	-10
CCOc1ccccc1-n1c(O)c(C=Nc2ccc(N(CC)CC)cc2)c(=O)[nH]c1=O	10	-2	22	37*	-1
CC(C)[C@H]1C(=O)N2CCC[C@H]2[C@]2(O)O[C@](NC(=O)[C@@H]3C=C4c5cccc6[nH]cc(c56)C[C@H]4N(C)C3)(C(C)C)C(=O)N12	-34*	2	6	4	-5
O=C1NC(=O)C(=Cc2ccc(N3CCOCC3)o2)C(=O)N1	9	1	7	8	-3
CCc1ccc(-n2nc(C)c3c2NC(=O)CSC3c2ccccc2C)cc1 (configuration not stated)	15	-6	-1	0	-2
CC1=C[C@@H]2c3cccc4[nH]cc(c34)C[C@H]2N(C)C1	-37*	3	7	31*	-10
Oc1ccc(CC2CC3CCN2CC3)cc1O (configuration not stated)	-10	4	0	0	-4
C[C@H]1OC[C@@H](C[N+](C)(C)C)O1	19	-2	41*	47*	-3
S=C=Nc1cccc(C2(N3CCCCC3)CCCCC2)c1	-91*	4	-1	4	-7
Cc1ccccc1-n1c(/C=C/c2c(C)[nH]c3ccccc23)nc2ccccc2c1=O	7	0	4	10	0
COc1cc2[nH]c(=O)n(-c3ccc(C)cc3)c(=O)c2cc1OC	-44*!	2	0	1	1
O=P(O)(O)Cc1ccccc1OP(=O)(c1ccccc1)c1ccccc1	66	6	0	5	-1
COCCNCCOc1ccc(C(C)(C)c2ccccc2)cc1	9	0	2	38*	3
SMILES	D1 antag	TRHR enhancer	TRHR agonist	D1 ag	D1 PAM
Cc1cc(NC(=O)c2cccn(Cc3cccc([N+](=O)[O-])c3)c2=O)no1	.	-18	0	1	0
CC1CCC/C=C/C2CC(O)CC2C(O)/C=C/C(=O)O1 (configuration not stated)	-7	6	1	4	4
O=C(c1ccc2c(c1)N(Cc1c(F)cccc1Cl)C(=O)c1ccccc1S2)N1CCC2(CC1)OCCO2	5	-13	-1	1	1
Cc1ccc(N2CCN(CCc3ccccc3)CC2)cc1	-44*	4	0	4	-11
c1ccc2c(c1)CSc1ccccc1C2C1=NCCN1 (configuration not stated)	-11	5	-1	6	0
CC(=O)Nc1cc(C(=O)N2CCC3(CC2)OCCO3)ccc1S(=O)(=O)c1ccc(Cl)cc1	-87*	5	0	2	-3
Cc1ccccc1CN1C(=O)C(C)N=C(c2ccccc2)c2ccccc21 (configuration not stated)	-8	-4	-1	2	-5
C=CCn1c(O)c(C(CC)=NCc2ccc3c(c2)OCO3)c(=O)[nH]c1=O	-16	6	-1	2	-4
CN(C)c1ccc(/C=C/[N+](=O)[O-])cc1	-4	-2	31*	92*	-5
CN(C)CCNC(=O)c1cccn(Cc2cccc(C(F)(F)F)c2)c1=O	5	-6	0	6	-3
COc1ccc(OCC(=O)N2CCN(Cc3cc(=O)n4nc(-c5ccccc5C)sc4n3)CC2)cc1	-4	4	-1	0	-3
CCOC(=O)C1=C(N)OC2=C(C(=O)CC(C)(C)C2)C12C(=O)Nc1ccccc12 (configuration not stated)	-37*	-3	0	1	-12
COc1cc(/C=C/C(=O)c2c(O)n(CCc3ccccc3)c(=O)[nH]c2=O)ccc1O	9	7	0	42*	0
O=C(COC(=O)Cc1ccccc1)NC12CC3CC(CC(C3)C1)C2	10	-2	0	-1	0
CCOc1cccc(N2C(=O)/C(=C/c3ccco3)C(=O)NC2=S)c1	7	34*	1	-1	-3
Cc1onc(-c2c(Cl)cccc2Cl)c1C(=O)Nc1ccc2c(C(F)(F)F)cc(=O)oc2c1	-30*	9	0	4	0
CCOC(=O)C(NC(=O)C(Cc1ccc(N(CCCl)CCCl)cc1)NC(C)=O)C(C)C (configuration not stated)	-3	6	-2	2	0
O=C(/C=C/c1c[nH]c2ccccc12)c1c(O)n(CCc2ccccc2)c(=O)[nH]c1=O	51	47*	40*	383*	39*
COc1cccc(-c2nn3c(=O)cc(CN4CCN(C(=O)COc5ccccc5C)CC4)nc3s2)c1	3	-1	-1	1	3
COc1cc2[nH]c(=S)n(-c3ccccc3)c(=O)c2cc1OC	-11	1	0	0	-3
COc1cc(O)c(C(=O)O)c(-c2cc(O)c(O)cc2C)c1	-31*	1	-1	1	0
Cc1ccccc1Cn1cccc(C(=O)Nc2cc(Cl)ccc2C#N)c1=O	-7	-3	0	5	-4
Cc1sc2ccccc2c1CC1=NCCN1	-47*	2	1	5	-9
CC(=O)O[C@H]1C[C@@H]2CC[C@@H]3[C@H](CC[C@]4(C)C(=O)CC[C@@H]34)[C@@]2(C)C[C@@H]1OC(C)=O	-41*	-4	-1	3	-6
O=P(CCl)(Nc1ccccc1)C(Cl)(Cl)Cl (configuration not stated)	-41*	-4	0	0	1

Bioassay records: PubChem, National Center for Advancing Translational Sciences (NCATS)
